Results: PubChem BioAssay (NCI)
The panel holds about 83,000 compounds, 20% with a hit somewhere; the sample as a whole holds those more often.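 Results are percent growth after 48 hours of single-concentration exposure. 100 means growth as in untreated cells, lower positive values show inhibition; negative values down to -100 show cell death.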 Values without a mark were called inactive. Activity calls are given as the source filed them. The calls were made as follows: active = growth percent below 10; inactive = the rest.

How the values were obtained:
Assay in all cases: NCI-60 one-dose screen, 48 h (100 = growth as untreated, 0 = no growth, -100 = all killed)
Conditions in all cases: 10 µM unless noted
[1] = system: DU-145 prostate
[2] = system: K-562 leukemia
[3] = system: MALME-3M melanoma
[4] = system: MDA-MB-231 breast
[5] = system: RXF 393 renal
[6] = system: SF-268 CNS
[7] = system: SF-295 CNS
[8] = system: SF-539 CNS
[9] = system: UACC-257 melanoma
[10] = system: M14 melanoma

SMILES | growth [1] | growth [2] | growth [3] | growth [4] | growth [5] | growth [6] | growth [7] | growth [8] | growth [9] | growth [10]
O=C1Nc2cc(-c3ccc(NS(=O)(=O)c4ccc(C(F)(F)F)cc4)cc3)ccc2/C1=C/c1ccc[nH]1 | 40.6% | 11.4% | 63.3% | 66.7% | 25% | 55.5% | 17.6% | 42.4% | 26.3% | 55.3%
CCOC(=O)c1ccc(NC(=S)NC(=O)c2ccc(NC(=O)C(C)C)cc2OC)cc1 | 78.2% | 10.7% | 3.16% (active) | 47.2% | 74.2% | 68.1% | 36.8% | 79.6% | 42% | 34.1%
CC(C)C[C@H](NC(=O)CNC(=O)C[C@H]1O[C@@H]2OC3(C)CC[C@H]4[C@H](C)CC[C@@H]([C@H]1C)[C@@]24O3)B(O)O | 42% | 8% (active) | -71.9% (active) | -80.9% (active) | -78.5% (active) | -22.4% (active) | -61.3% (active) | -93.6% (active) | -52.1% (active) | -45.8% (active)
Nc1ccc(-c2ccc3ncnc(N4CCc5cc(F)c(Cl)cc54)c3c2)cn1 | 5.3% (active) | 12.9% | 3.74% (active) | 18.4% | -19.2% (active) | 24% | 7.68% (active) | 24.9% | 43.1% | 13.5%
COc1ccc2c(c1)C(Sc1ccc(F)cc1)c1c(nc(N)c(C#N)c1N)O2 (stereo not given) | 99.5% | 63.5% | 88.3% | 80.1% | 69.2% | 85% | 92.8% | 90.5% | 104% | 84.9%
CCCCNc1ccc2c3c(cccc13)C(=O)N(NCC(O)COc1ccc3c(C)cc(=O)oc3c1)C2=O (stereo not given) | 89.2% | 75.8% | 110% | 81.4% | 91.6% | 79.6% | 95.5% | 91.8% | 106% | 90.6%
COc1ccc2oc(=O)c(-c3csc(N/N=C(\C)c4cc(OC)c(OC)c(OC)c4)n3)cc2c1 | 101% | 92.3% | 85% | 86.8% | 85.7% | 99.3% | 92% | 103% | 106% | 91.9%
Fc1ccc(Nc2nnc(-c3c[nH]c4ccccc34)o2)cc1 | 98% | 66.9% | 80.8% | 60.8% | 93.9% | 73.1% | 84.1% | 71.2% | 92.7% | 102%
COc1ccc(NC(=O)NN2C(=O)c3ccccc3N(C)C2c2ccc(OC)cc2)cc1 (stereo not given) | 107% | 95.6% | 95% | 98.9% | 112% | 107% | 101% | 100% | 103% | 70.3%
C[C@@H](Nc1c(C#N)cnc2ccc(-c3cnc4[nH]ncc4c3)cc12)c1ccccc1 | 12.3% | 22.4% | -2.53% (active) | 9.96% (active) | -15.1% (active) | 25.7% | -0.0923% (active) | 7.78% (active) | 32.5% | 29.9%
CCCSc1nnc(-c2c(C)nc3sccn23)o1 | 96.7% | 88.4% | 104% | 74.6% | 82.9% | 89.1% | 87.1% | 90.9% | 93.6% | 99.6%
N#Cc1ccc(C(=O)CSc2nc3c(c(Nc4ccc(S(N)(=O)=O)cc4)n2)CCC3)cc1 | 51.1% | 55.2% | 48.8% | -14.3% (active) | -18.1% (active) | 38.3% | 80.4% | 16.2% | 102% | 78.1%
COc1ccc2[nH]c(O)c(N=Nc3nc(-c4ccc(Cl)cc4)cs3)c2c1 | 4.95% (active) | 12.1% | -63.5% (active) | 17.6% | -90% (active) | -9.32% (active) | -46% (active) | -60.5% (active) | 9.82% (active) | -9.9% (active)
CN(C)c1nc(NCCNS(=O)(=O)c2ccc(C(=O)/C=C/c3ccc(C(F)(F)F)cc3)cc2)nc(N2CCOCC2)n1 | 3.39% (active) | -13.6% (active) | 56.5% | -59.1% (active) | -76.6% (active) | 50.5% | 7.03% (active) | -95.4% (active) | 37.9% | -87.5% (active)
O=C1Nc2cc(-c3ccc(NS(=O)(=O)c4ccc([N+](=O)[O-])cc4)cc3)ccc2/C1=C/c1ccc[nH]1 | -44.9% (active) | 12.6% | -0.842% (active) | 12.3% | -44.3% (active) | 46.6% | -32.7% (active) | -54.4% (active) | 4.04% (active) | -13.9% (active)
CCOC(=O)/C(F)=C/C1CC1CCc1ccc(OCC)cc1 (stereo not given) | 50.5% | 98.3% | 89.9% | 97.4% | 96.2% | 90.5% | 91.1% | 93% | 105% | 105%
Cc1ccc2c(c1)/C(=C/C(=O)c1cc3ccccc3oc1=O)C(=O)N2 | 83.9% | 6.62% (active) | -27.8% (active) | 65.1% | -41.2% (active) | 84.4% | 104% | 61.1% | 73.3% | 37%
CN1CCN(c2ccc3c4c(cccc24)C(=O)N(c2cccc(-c4nn(-c5ccccc5)cc4-c4nc5ccccc5s4)c2)C3=O)CC1 | 58.4% | -57.6% (active) | 74.4% | 33.7% | 72.9% | 100% | 112% | 81.6% | 119% | 90.6%
O=[N+]([O-])c1cccc(-c2nnc3c(/C=C/c4ccc(F)cc4)nc4ccccc4n23)c1 | 98.7% | 87% | 95.7% | 94.6% | 77.2% | 87.5% | 80.8% | 66.9% | 107% | 108%
C[C@H]1[C@@H](CC(=O)N[C@@H](Cc2coc3ccccc23)B(O)O)O[C@@H]2OC3(C)CC[C@H]4[C@H](C)CC[C@@H]1[C@@]24O3 | 45% | 14.8% | -41.6% (active) | -68.3% (active) | -59% (active) | 17.5% | -65.7% (active) | -91.6% (active) | -45.3% (active) | -33.7% (active)
c1ccc(CSc2nnc(-c3ccc4nc(-c5ccccc5)[nH]c4c3)o2)cc1 | 21.4% | 33.5% | 7.77% (active) | -12.8% (active) | -22.1% (active) | 8.24% (active) | 17.1% | -39.9% (active) | 57.6% | 41.5%
COc1ccc(NC(=O)Cn2c(/C=C/c3cccc(OC)c3)nc3ccccc3c2=O)cc1 | 74.3% | 84% | 62.7% | -30.3% (active) | -31.9% (active) | 66.1% | 34.6% | -45.7% (active) | 81.1% | 61.2%
Cn1cc(-c2cc3nc(-c4cn(C)c5ncc(Br)cc45)cc(N)n3n2)c2cc(F)ccc21 | 0.863% (active) | 21.9% | 8.23% (active) | -42.1% (active) | -39.8% (active) | 57.6% | -45.7% (active) | -26.5% (active) | 24.4% | 7.16% (active)
Cc1ccc(C(=O)Nc2cc(-n3cnc(F)c3)cc(C(F)(F)F)c2)cc1C#Cc1cnc2cccnn12 | 80.9% | -9.19% (active) | -3.1% (active) | 49.2% | 57.9% | 91.6% | 63.9% | 3.39% (active) | 58% | 17.7%
O=C(NN1C(=O)/C(=C/C=C/c2ccc([N+](=O)[O-])o2)SC1=S)c1ccc(O)cc1 | -100% (active) | 0.602% (active) | -97.9% (active) | -95.9% (active) | -86.2% (active) | -74.3% (active) | -85.6% (active) | -100% (active) | -90.4% (active) | -81.9% (active)
O=C(Nc1ccc(F)cc1)Nc1nc2ccc([N+](=O)[O-])cc2s1 | 24.2% | 6.19% (active) | -17.9% (active) | -2.3% (active) | -14.9% (active) | 18% | -46% (active) | 7.13% (active) | -12.8% (active) | -3.58% (active)
COc1cncc(-c2ccc3ncnc(N4CCc5ccc(Cl)cc54)c3c2)c1 | 24.6% | 12.6% | 44.2% | 29.4% | -18.1% (active) | 46.7% | 20.3% | 33.2% | 63.5% | -52.4% (active)
